# CYP2C9 act = increases human cytochrome P450 2C9 activity | P11712 | recombinant CYP2C9, luciferin-H conversion, luminescence; hits give high values; factor 1 = untreated enzyme, 0 = blocked | activation factor at 5 µM | 96,000 compounds, 1.4% hits | AID 1024;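 active = activation factor of 2 or more for CYP2C9 at a 5 µM dose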;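 also: 0 = sulfaphenazole-blocked wells and 1 = vehicle-only wells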
# CYP2C19 inhib = human CYP2C19 inhibition. P33261. CYP2C19 Supersomes, luciferin-H EGE luminescence, 30 min. inhibition, % at 5 µM. 96,000 compounds, 21% hits. AID 778;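 active = CYP2C19 inhibition above a set limit at 5 µM in the primary screen, cut at about 50% in these data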;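 also: plate controls were negative control wells for no effect and 2.5 mM tranylcypromine positive control for full effect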
# Target sequence (P33261 whole entry, looked up): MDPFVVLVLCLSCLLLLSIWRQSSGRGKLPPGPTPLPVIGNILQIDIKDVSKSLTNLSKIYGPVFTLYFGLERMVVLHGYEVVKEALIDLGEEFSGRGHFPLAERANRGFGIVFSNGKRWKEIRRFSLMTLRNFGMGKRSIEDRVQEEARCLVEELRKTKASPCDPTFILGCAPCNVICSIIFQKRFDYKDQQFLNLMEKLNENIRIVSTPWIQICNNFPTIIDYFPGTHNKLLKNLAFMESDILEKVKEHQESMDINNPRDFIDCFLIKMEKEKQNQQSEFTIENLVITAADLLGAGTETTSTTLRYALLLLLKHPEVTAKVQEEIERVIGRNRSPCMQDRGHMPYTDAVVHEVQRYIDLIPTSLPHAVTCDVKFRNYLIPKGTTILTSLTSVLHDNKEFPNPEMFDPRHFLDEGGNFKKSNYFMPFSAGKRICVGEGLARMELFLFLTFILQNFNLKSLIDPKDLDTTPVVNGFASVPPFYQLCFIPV
# Measles CPE = protection of cells from measles virus; AID 841; protection (pct of control), % at 4 µM; 140,000 compounds, 1.5% hits; Measles virus-infected cells, CPE protection, absorbance; in the data active = protection mostly above about 24%, no sharp cut-off; inactive = mostly below about 26%
# CYP2C9 inhib = blocks human cytochrome P450 2C9; P11712; CYP2C9 Supersomes, luciferin-H conversion, luminescence; inhibition, % at 5 µM; 96,000 compounds, 20% hits; AID 777;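 active = blocking of liver enzyme CYP2C9 beyond about 50% at 5 µM, limit read from the data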
# CYP2C19 activ = cytochrome P450 2C19 (human) activation; AID 1025; P33261; 96,000 tested, under 10 active; activation factor at 5 µM; recombinant CYP2C19, luciferin-H EGE luminescence; hits give high values; 0 = fully inhibited enzyme, 1 = untreated enzyme;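 active = activation factor of at least 2 at 5 µM in the primary screen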;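 also: 0 = wells with 2.5 mM tranylcypromine and 1 = vehicle-only wells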
# An asterisk follows results filed as active; · = no result given. Only some compounds are listed: those with a hit (about 22% of all), similar ones and a draw of the others.
SMILES,CYP2C9 act,CYP2C19 inhib,Measles CPE,CYP2C9 inhib,CYP2C19 activ
O=C(CCN1CCOCC1)NCC(=O)Nc1ccc(Br)cc1C(=O)c1ccccc1,1,-8.3,4.7,-4.4,1.1
CCOC(=O)c1c(C)n(C(C)C)c2ccc(OC(=O)c3ccc(N4C(=O)CCC4=O)cc3)cc12,·,·,19.3,·,·
CCOC(=O)c1ccc(N2C(=O)CC(N3CC=C(c4ccc(F)cc4)CC3)C2=O)cc1 (stereo not drawn),0.4,37.3,2.0,64.5*,0.6
CN(C)C(=O)Oc1ccc(-c2cn3cc(C(F)(F)F)ccc3n2)cc1,·,·,3.0,·,·
CN(C)CC#CCOCCOCCC#N,1.1,18.2,10.3,-9.8,0.8
Cc1ccc(N2C(=O)/C(=C/c3ccc(CN(CCC#N)S(C)(=O)=O)o3)C(=O)NC2=S)cc1,0.5,11.0,18.1,46.9,0.9
CCCCC1(CCCC)C(=O)NC(=Nc2cccc(C)c2)NC1=O,0.4,61.1*,7.2,60.3*,0.4
CCCC(=O)NC(Oc1ccccc1Cl)C(Cl)(Cl)Cl (stereo not drawn),0.4,80.4*,3.2,59.4*,0.2
CCOc1ccc(C2C(C#N)=C(N)Oc3c2c(=O)oc2ccccc32)cc1 (stereo not drawn),0.2,8.9,8.0,83.3*,0.9
Cc1nc2nc(SCC(=O)N3CCC4(CC3)OCCO4)nn2c(C)c1Cc1ccccc1,0.8,31.1,8.2,23.4,0.7
C=CCn1c(O)c(C(C)=NCc2ccco2)c(=O)[nH]c1=O,0.7,-7.2,7.3,27.4,1.1
COc1cccc(N2C(=O)NC(=O)C3(Cc4cc(C)ccc4N(C)C3)C2=O)c1 (stereo not drawn),0.2,36.9,11.0,83.9*,0.6
COc1ccc(N2C(=O)CC(N3CCC(n4c(=O)[nH]c5ccccc54)CC3)C2=O)cc1 (stereo not drawn),1.1,17.5,6.4,-9.0,0.8
O=C(CN1C(=O)CCSc2ccccc21)N1CCC2(CC1)OCCO2,1.1,3.9,15.2,-11.8,1
COc1ccc2nc(NC(=O)CCc3nc(C4=CCN(C)CC4)no3)sc2c1,0.2,36.1,8.0,75.3*,0.6
CC(=O)OC1(c2ccccc2)CCN(C)C(C)C1C (stereo not drawn),·,·,11.0,·,·
CSc1ncc(Cl)c(C(=O)O)n1,0.9,27.2,6.5,8.8,0.7
O=C1NC(=O)C2(Cc3c(nc4ccccn4c3=O)N3CCCCCC32)C(=O)N1Cc1ccccc1 (stereo not drawn),0.1,72.8*,2.7,89.3*,0.3
Cc1ccn2nc(S(=O)(=O)Nc3c(F)cccc3F)nc2n1,·,·,9.4,·,·
Cc1c(Cl)cccc1NC(=S)N1CC2CC(C1)c1cccc(=O)n1C2 (stereo not drawn),·,·,3.4,·,·
CCOC(=O)c1cc(C)n(CCc2cnc[nH]2)c1C,0,99.8*,2.5,99.1*,0
COc1nc2ccccc2c(=O)n1-c1ccc(Cl)cc1,·,·,4.8,·,·
CCOc1ccc(-n2c(O)c(C=NCCCn3ccnc3)c(=O)[nH]c2=O)cc1,0.6,-13.3,15.3,43.4,1.1
CCC(=NCc1cccnc1)c1c(O)n(Cc2ccccc2)c(=O)[nH]c1=O,0.3,95.3*,2.5,68.7*,0
Cc1ccc2c(c1)CC1(CN2C)C(=O)NC(=O)N(c2cc(C)ccc2C)C1=O (stereo not drawn),0.4,23.3,2.0,58.9*,0.8
SMILES,CYP2C9 act,CYP2C19 inhib,Measles CPE,CYP2C9 inhib,CYP2C19 activ
Cc1ccccc1NC1=NCC(C)S1 (stereo not drawn),0.9,10.5,2.0,5.0,0.9
Cc1nn(Cc2ccccc2Cl)c(C)c1C(=O)OCC(=O)N1CC(C)OC(C)C1 (stereo not drawn),·,·,18.2,·,·
Cc1ccc(Cn2nnnc2CN2CCC(n3nnc4cc(C(F)(F)F)ccc43)CC2)cc1,0.3,34.6,15.2,73.2*,0.7
O=C1C2CCCN2C(c2ccc(Cl)cc2)N1c1ccccn1 (stereo not drawn),1.1,-5.3,6.7,-9.6,1.1
COc1ccc(CNCC(=O)N2CCC3(CC2)OCCO3)cc1,1,30.3,23.4,-4.1,0.7
O=P(NS(=O)(=O)c1ccccc1)(Oc1ccccc1)Oc1ccccc1,0.3,-0.5,5.5,65.1*,1
COc1ccccc1OP(=O)(Nc1cccnc1)Oc1ccccc1OC,·,·,15.0,·,·
CC(C)(C)c1nc(N2CCN(C(=O)c3ccco3)CC2)c2nnn(Cc3ccccc3Cl)c2n1,0.1,62.1*,21.4,94.7*,0.4
CC(Cc1ccccc1)[n+]1cc(/N=C(\N)[O-])on1 (stereo not drawn),1,4.6,24.6,-4.1,1
COC(=O)C1=C(N)Oc2c(c(=O)oc3ccccc23)C1c1cccnc1 (stereo not drawn),0.1,23.4,5.5,91.5*,0.8
CC(C(=O)c1c[nH]c2ccccc12)N1CCc2ccccc2C1 (stereo not drawn),0.2,45.4,2.9,76.3*,0.5
Cc1cc(Cl)ccc1OCC(=O)N1CCN(C)CC1,1.1,28.5,26.2,-5.1,0.7
O=C(CSc1ccccc1)N1CCC2(CC1)OCCO2,0.8,98.1*,16.6,23.2,0
Cc1cccn2c(=O)c3c(nc12)N1CCC(Cc2ccccc2)CC1C1(C3)C(=O)N(C)C(=O)N(C)C1=O (stereo not drawn),0.1,41.5,3.8,91.2*,0.6
CCCCCCn1c(O)c(C=NCCCn2ccnc2)c(=O)[nH]c1=O,0.1,40.0,4.7,93.4*,0.6
CCCC(C)C1(CC)C(=O)NC(=Nc2ccc(F)cc2)NC1=O (stereo not drawn),0.4,17.3,37.5*,58.2*,0.8
CCN1/C(=C\C=C\C2=[N+](CC)c3ccccc3C2(C)C)C(C)(C)c2ccccc21,0.3,91.6*,3.5,68.6*,0.1
Cc1ccc2c(c1)C1CN(C)CCC1N2C(=O)c1ccco1 (stereo not drawn),1,-3.8,8.7,-0.3,1
N#Cc1cc2c(nc1SCC(=O)Nc1ccc(Cl)cc1)C1CCN2CC1,0.2,92.3*,26.7,83.6*,0.1
O=C(c1cc2c(s1)-c1ccccc1OC2)N1CCC2(CC1)OCCO2,0.8,84.2*,3.0,24.9,0.2
COc1ccc([N+](=O)[O-])cc1N=Cc1c(O)n(CCc2ccccc2)c(=O)n(C(C)C)c1=O,·,·,22.2,·,·
COCCOC(=O)C1=C(N)Oc2c(c(=O)oc3ccccc23)[C@@]12C(=O)Nc1ccccc12,0.2,-1.9,12.3,81.3*,1
CCOc1cc(/C=C2/C(=O)NC(=O)N(c3ccc(CC)cc3)C2=O)ccc1OC(=O)c1cccs1,0.8,58.7*,3.4,18.7,0.4
O=C(COc1ccccc1)Nc1ccc(Cl)cc1C(=O)c1ccccc1,·,·,9.2,·,·
COc1ccc(CCNCc2ccc(F)cc2)cc1OC,1.2,52.2*,16.6,-15.6,0.5
CCCCn1c(O)c(C(C)=NCCc2ccccc2)c(=O)[nH]c1=O,0.3,38.1,5.9,69.4*,0.6
COc1ccc(/C=C2/C(=O)NC(=O)N(C3CCCCC3)C2=O)cc1CSc1ccccn1,0.8,56.2*,2.4,23.2,0.4
